# Screens deposited in PubChem by several laboratories.
# CYP2C19 inh – blockers of cytochrome P450 2C19 activity – biochemical, luminescence, ADME assay, primary screen | 96,000 tested, 21% active | inhibition, % at 5 µM | P33261 | CYP2C19 Supersomes, luciferin-H EGE luminescence, 30 min;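 active means CYP2C19 inhibition above a set limit at 5 µM in the primary screen, cut at about 50% in these data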;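 further: plate controls were negative control wells for no effect and 2.5 mM tranylcypromine positive control for full effect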
# Target sequence (P33261 whole entry, looked up): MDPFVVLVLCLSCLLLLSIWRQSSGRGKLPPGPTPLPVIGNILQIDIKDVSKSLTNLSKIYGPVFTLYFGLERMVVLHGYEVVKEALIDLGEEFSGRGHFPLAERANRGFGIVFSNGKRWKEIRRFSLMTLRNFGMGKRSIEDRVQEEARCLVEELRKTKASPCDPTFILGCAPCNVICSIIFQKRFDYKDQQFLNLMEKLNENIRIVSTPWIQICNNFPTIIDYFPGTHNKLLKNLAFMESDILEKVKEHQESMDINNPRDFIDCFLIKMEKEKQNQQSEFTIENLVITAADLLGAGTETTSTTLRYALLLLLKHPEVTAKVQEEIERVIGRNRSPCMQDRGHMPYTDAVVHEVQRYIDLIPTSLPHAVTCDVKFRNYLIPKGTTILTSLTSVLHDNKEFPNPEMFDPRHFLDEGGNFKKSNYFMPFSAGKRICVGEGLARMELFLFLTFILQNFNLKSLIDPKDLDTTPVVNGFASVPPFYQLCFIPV
# PostGolgi ctrl – growth inhibition of yeast control strain, primary screen, counter-screen for post-Golgi transport modulator project; efflux-deficient yeast background strain, growth absorbance A615, 16 h; inhibition, % at 10 µM; 98,000 tested, 5% active; AID 738, 2007
# CYP2C19 act – human CYP2C19 activators, primary screen, biochemical, luminescence | 96,000 tested, under 10 active | activation factor at 5 µM | Cytochrome P450 2C19 (Homo sapiens), P33261 | AID 1025, 2008 | recombinant CYP2C19, luciferin-H EGE luminescence; hits give high values; 0 = fully inhibited enzyme, 1 = untreated enzyme;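 active means activation factor of at least 2 at 5 µM in the primary screen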;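 further: 0 = wells with 2.5 mM tranylcypromine and 1 = vehicle-only wells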
# CYP2C9 inhib – blockers of cytochrome P450 2C9 activity – biochemical, luminescence, ADME assay, primary screen; 96,000 tested, 20% active; AID 777, 2007; P11712; inhibition, % at 5 µM; CYP2C9 Supersomes, luciferin-H conversion;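 active means blocking of liver enzyme CYP2C9 beyond about 50% at 5 µM, limit read from the data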
# PostGolgi yeast – phenotypic screen on post-Golgi transport, primary screen | inhibition, % at 10 µM | post-Golgi transport phenotypic cell assay | 98,000 tested, 0.9% active | AID 739, 2007;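 further: yeast cells grown in 1536-well plates; yeast grown about 18 h at 30C before absorbance read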
# CYP2C9 act – human CYP2C9 activators, primary screen, biochemical, luminescence. Cytochrome P450 2C9 (Homo sapiens), P11712. recombinant CYP2C9, luciferin-H conversion; hits give high values; factor 1 = untreated enzyme, 0 = blocked. activation factor at 5 µM. 96,000 tested, 1.4% active. AID 1024, 2008;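 active means activation factor of 2 or more for CYP2C9 at a 5 µM dose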;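 further: 0 = sulfaphenazole-blocked wells and 1 = vehicle-only wells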
# * = called active by the depositor; . = no result shown. Hits are enriched below; roughly 32% of the tested compounds scored in any of these assays. Unless noted, no stated cut-off is given here; in the data, active means inhibition above about 30%; inactive means the rest.
SMILES,CYP2C19 inh,PostGolgi ctrl,CYP2C19 act,CYP2C9 inhib,PostGolgi yeast,CYP2C9 act
CN(C(=O)C12CC3CC(CC(C3)C1)C2)C1CCS(=O)(=O)C1 (stereo unspecified),-4.2,1.2,1,-5.1,16.8,1.1
COc1ccccc1NC(=O)Cc1nn(C)c(=O)c2ccccc12,30.6,5.5,0.7,20.6,1.7,0.8
O=S(=O)(c1ccc2nc(Cc3ccccc3)[nH]c2c1)N1CCOCC1,36.4,13.9,0.6,47.4,-6.8,0.5
O=C(Nc1ccc2c(c1)OCCO2)c1cc2sccc2n1Cc1ccc(F)cc1,59.8*,52.9*,0.4,77.6*,-4.6,0.2
COC(=O)c1cn(C(=O)c2cccs2)c2ccccc12,41.2,11.3,0.6,59.3*,-1.9,0.4
O=C(NCc1cccnc1)c1ccc(COc2ccc3c(c2)CCC3)o1,99.1*,8.4,0,66.6*,-3.2,0.3
Cn1c(CCNC(=O)C(C)(C)C)nc2ccccc21,26.3,-1.2,0.7,7.0,0.5,0.9
CCC(Sc1nc2ccccc2c(=O)n1CCN1CCOCC1)C(=O)NCc1cccnc1 (stereo unspecified),39.1,-1.5,0.6,77.9*,-2.7,0.2
CC(C)(Oc1ccc(Cl)cc1)C(=O)N1CCN(c2ccccn2)CC1,.,49.9*,.,.,1.4,.
CC(C)c1ccc2c(c1)C(=O)NC(C)(C)C2,19.2,3.5,0.8,-9.3,-7.4,1.1
N#Cc1c(N)n(CCCN2CCOCC2)c2nc3ccccc3nc12,88.7*,2.0,0.1,32.0,9.5,0.7
COc1ccc(OCc2nnnn2-c2ccccc2)cc1,68.9*,11.8,0.3,20.7,26.9,0.8
Cn1c(=O)n(Cc2ccc(F)cc2)c(=O)c2c1nc1n2CCCN1Cc1ccccc1,96.0*,44.8*,0,85.9*,1.7,0.1
COc1ccccc1OCc1ccc(C(=O)Nc2ccncc2)o1,99.6*,1.7,0,97.8*,1.1,0
O=C(CSc1nnc2scc(-c3ccc(Cl)cc3)n12)NCc1ccco1,56.4*,7.7,0.4,38.2,0.9,0.6
Nc1c(C(=O)NCc2ccc(F)cc2)c2nc3ccccc3nc2n1CCCN1CCOCC1,35.7,73.2*,0.6,20.2,100.9*,0.8
CSCC[C@H](NC(=O)C1CCN(S(=O)(=O)c2ccc(C)cc2)CC1)C(=O)NCc1ccco1,-5.9,30.9*,1.1,-1.2,-1.3,1
CCOCCN(C(=O)COC)c1cccc(OC)c1,19.9,0.1,0.8,0.1,-6.2,1
Cc1ccc(OCCn2c(C3CC(=O)N(Cc4ccccc4)C3)nc3ccccc32)cc1 (stereo unspecified),33.2,13.2,0.7,84.0*,8.2,0.2
C=CCn1c(COc2cccc3ccc(C)nc23)nnc1SCC(=O)OC,47.0,3.9,0.5,-89.8,30.5*,1.9
COc1cc(-c2nnc(SCC(=O)OC3CCCCC3)o2)cc(OC)c1OC,17.7,7.6,0.8,14.4,1.1,0.9
COCCOC(=O)c1c(C)oc2ccc(OC(=O)c3ccc4c(c3)OCO4)cc12,-9.9,7.6,1.1,86.8*,-16.1,0.1
O=C(Nc1ccc(O)cc1)C1CCCN1S(=O)(=O)c1ccc(F)cc1 (stereo unspecified),2.7,4.5,1,-61.1,3.2,1.6
CCn1c(COc2cccc3ccccc23)nnc1SCC(=O)OC1CCCCC1,87.8*,17.9,0.1,48.5,-3.3,0.5
Cc1cc(C(=O)NCCCOC(C)C)c2ccccc2n1,17.4,3.8,0.8,-1.0,2.9,1
SMILES,CYP2C19 inh,PostGolgi ctrl,CYP2C19 act,CYP2C9 inhib,PostGolgi yeast,CYP2C9 act
Cc1ccc(C(=O)O)cc1S(=O)(=O)N1CCC(C(=O)O)CC1,-17.8,-1.9,1.2,-25.3,8.7,1.3
O=C(Nc1ccncc1)c1ccc2c(c1)C(=O)N(C1CCCCC1)C2=O,75.9*,18.0,0.2,92.1*,1.9,0.1
Cc1ccc(C(=O)CSc2nnc(COc3cc(C)cc(C)c3)o2)cc1,6.8,2.7,0.9,26.4,-6.7,0.7
COCCOC(=O)c1[nH]c2c(c1C)C(=O)CC(c1ccccc1)C2 (stereo unspecified),.,10.7,.,.,3.6,.
COCCOC(=O)C1=C(C)NC2=C(C(=O)CC(c3cccs3)C2)C1c1ccsc1 (stereo unspecified),58.3*,9.4,0.4,59.6*,1.3,0.4
Cc1ccc(NC(=O)COc2ccc(/C=N/NC(=O)CSCc3ccccc3)cc2)cc1,-1.1,5.8,1,37.8,-3.3,0.6
Cn1c(N2CCCC2)nc2c1c(=O)n(Cc1ccc(F)cc1)c(=O)n2C,4.8,10.8,1,19.5,-0.3,0.8
CCOC(=O)C(C)Sc1ccc2nnc(-c3ccc(F)cc3)n2n1 (stereo unspecified),1.1,7.3,1,32.0,-13.0,0.7
O=C(NC1CCCC1)C(c1ccncc1)N(CC1CCCO1)C(=O)Cn1nnc(-c2cccs2)n1 (stereo unspecified),77.8*,7.4,0.2,95.4*,-6.9,0
CCC(C)[C@@H](C(=O)Nc1ccc(OC)c(OC)c1)N1Cc2ccccc2C1=O (stereo partly specified),43.9,5.4,0.6,22.2,-4.0,0.8
CC(=O)c1cc(CN2C(=O)c3ccccc3C2=O)cs1,95.6*,.,0,19.6,.,0.8
CCOC(=O)c1cnc2c(C)cccc2c1NCCc1ccc(OC)c(OC)c1,97.0*,17.1,0,90.2*,5.8,0.1
CCN1C(=O)/C(=C2\C=Cc3ccccc3N2CC)SC1=S,54.6*,29.7,0.5,13.2,-3.7,0.9
Cc1ccccc1NC(=S)NCCC(c1ccccc1)c1ccccc1,62.9*,5.9,0.4,63.6*,-14.7,0.4
COc1ccc(NC(=O)c2ccc(NS(=O)(=O)c3c(C)noc3C)cc2)cc1OC,6.8,-4.2,0.9,22.5,1.6,0.8
CCC(=O)N1CN(S(=O)(=O)c2ccc(C)cc2)CC1C (stereo unspecified),53.4*,2.2,0.5,13.4,-0.8,0.9
CCn1c(SCC(=O)N2CCC(C)CC2)nnc1-c1ccc(S(=O)(=O)N2CCN(C)CC2)cc1,12.3,-5.8,0.9,11.6,-3.6,0.9
COCCn1nnnc1C(c1cccs1)N1CCN(c2cc(C)ccc2C)CC1 (stereo unspecified),38.3,23.2,0.6,61.9*,-11.3,0.4
CCOC(=O)c1c(NC(=O)C2COc3ccccc3O2)sc(C(C)=O)c1C (stereo unspecified),21.9,0.0,0.8,45.8,-7.8,0.5
S=C(NCc1ccco1)N1CCN(Cc2ccco2)CC1,8.7,4.2,0.9,-7.0,-7.0,1.1
CCOC(=O)c1sc(NC(=O)/C=C/c2cnn(C)c2C)c(C(=O)OC(C)C)c1C,-2.4,12.0,1,24.8,-7.0,0.8
Cc1ccc(CNC(=O)c2cn(C3CCCC3)c(=O)c3c2c2ccccc2n3C)o1,5.8,12.7,0.9,23.7,-7.2,0.8
COc1ccc(N2C(=O)CC(S/C(N)=N/N=C(\C)c3cccs3)C2=O)cc1 (stereo unspecified),21.4,11.0,0.8,43.7,-4.1,0.6
O=C1/C(=C\c2ccccn2)SC(=S)N1Nc1ncc(C(F)(F)F)cc1Cl,65.3*,0.0,0.3,41.7,10.5,0.6
